Test results from ChEMBL document CHEMBL3433997, “St. Jude Leishmania screening dataset” (2016).

What was measured:
Assay type in all cases: functional
[1] = biological target: Solute carrier family 2, facilitated glucose transporter member 1 (Homo sapiens) (UniProt P11166); test: ST_JUDE_LEISH: Cytotoxicity at 2uM final concentration against transgenic Leishmania Mexicana promastigotes LmGLUT1 that are glucose transport deficient and complemented with the human glucose transporter GLUT1. Activity is measured by DNA content using SYBR green in vitro
[2] = biological target: Hexose transporter 1 (Plasmodium falciparum) (UniProt O97467); test: ST_JUDE_LEISH: Cytotoxicity at 2uM final concentration against transgenic Leishmania Mexicana promastigotes LmPfHT that are glucose transport deficient and complemented with the Plasmodium falciparum hexose transporter. Activity is measured by DNA content using SYBR green in vitro
[3] = biological target: Glucose transporter (Leishmania mexicana) (UniProt O61059); test: ST_JUDE_LEISH: Cytotoxicity at 2uM final concentration against transgenic Leishmania Mexicana promastigotes LmGT2 that are glucose transport deficient and complemented with the L. Mexicana glucose transporter 2. Activity is measured by DNA content using SYBR green in vitro

Solute carrier family 2, facilitated glucose transporter member 1 (Homo sapiens), sequence (P11166 whole entry): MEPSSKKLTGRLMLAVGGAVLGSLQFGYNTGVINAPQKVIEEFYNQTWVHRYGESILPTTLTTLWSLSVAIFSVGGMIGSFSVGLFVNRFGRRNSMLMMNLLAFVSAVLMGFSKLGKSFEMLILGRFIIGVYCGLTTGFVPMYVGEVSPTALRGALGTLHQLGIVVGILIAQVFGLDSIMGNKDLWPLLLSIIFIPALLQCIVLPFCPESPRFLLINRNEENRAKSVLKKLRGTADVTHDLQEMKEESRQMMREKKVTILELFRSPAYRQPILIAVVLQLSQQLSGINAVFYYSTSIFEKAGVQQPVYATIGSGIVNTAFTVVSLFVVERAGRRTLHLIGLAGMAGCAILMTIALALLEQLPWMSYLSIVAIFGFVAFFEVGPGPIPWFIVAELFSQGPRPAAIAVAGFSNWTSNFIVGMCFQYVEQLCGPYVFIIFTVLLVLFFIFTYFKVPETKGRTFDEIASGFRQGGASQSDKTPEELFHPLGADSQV

SMILES	inhibition [1] [%]	inhibition [2] [%]	inhibition [3] [%]
CS(=O)(=O)c1ccc2c(c1)CCN(CCC1CCC(NC(=O)C(=Cc3cccc(C#N)c3)c3ccc(-c4ccccc4)cc3)CC1)CC2 (stereo not given)	1.14	2.77	1.15
N=c1c2c(n(Cc3cccc(Cl)c3)c3c1CCC3)CCCC2	40.7	49.2	20.4
Nc1nc(N)c2c(ccc3c2ccn3Cc2ccc3c(c2)OCO3)n1	97.8	97.5	93.7
CCCC(C)Nc1nc(C)cc(N[C@@H](CC(C)C)C(=O)Nc2ccc(OC)cc2)n1 (stereo not given in full)	3.3	3.9	1.36
CN1CCCC1CCCOC(=O)c1ccc(N)cc1 (stereo not given)	3.24	3.07	2.42
CCCCCc1ccc(N2C(N)=NC(N)=NC2(C)C)cc1	3.51	2.87	4.35
COc1ccc2nccc([C@@H](O)CN3CCC(NC(=O)c4ccc(C5(C(F)(F)F)N=N5)cc4)CC3)c2c1	14.3	24.5	40.7
COc1ccccc1-c1cccc(CNC2CCN(CC3Cn4c(=O)ccc5ccc(F)c3c54)CC2)c1 (stereo not given)	15	31.3	54.7
CCCCCN1C(=O)N(c2ccc(Cl)c(Cl)c2)C(N(O)C(=O)Nc2ccc(Cl)c(Cl)c2)C1(C)C (stereo not given)	4.79	4.73	2.87
COc1ccc(O)c(Cc2cnc3nc(N)nc(N)c3c2C)c1	12.3	11.2	11.4
NC1=NC(Cc2ccccc2)N(c2ccc(Cl)cc2)C(N)=N1 (stereo not given)	8.89	6.99	5.89
CN(C)Cc1ccc(-c2cccc(NC(=O)c3cccc(Cl)c3)c2)cc1	2.44	1.66	1.39
CC(NC(=O)c1ccc(O)c(-c2ccc(Cl)c(Cl)c2)c1)C(=O)NCCN1CCCCC1 (stereo not given)	-0.39	1.71	0.47
COc1ccc(S(=O)(=O)NC2CCN(c3cc(C)nc(Nc4cccc(C#N)c4)n3)CC2)cc1	4.31	1.33	0.61
Cc1ccc2cc(C3NC(=O)c4ccccc4N3)c(Cl)nc2c1 (stereo not given)	18.9	16.3	14.9
Cc1ccc(NC(=O)c2ccc(Cl)cc2)cc1-c1ccc(C(=O)Nc2ccncc2)cc1	-1.61	1.31	0.29
COc1ccc(CCCN2C(=O)C(c3ccccc3)(c3ccccc3)N=C2N)cc1	-1.19	-0.94	-1.7
CC(C)(C)OC(=O)N[C@@H](Cc1ccccc1)C(=O)Nc1cccc(-c2cccc(NC(=O)[C@H](Cc3ccccc3)NC(=O)OC(C)(C)C)c2)c1	0.62	0.21	0.33
Cc1cc(NCCc2ccccc2)nc(N/C(=N/CC(=O)OC(C)(C)C)Nc2ccc(C(F)(F)F)cc2)n1	4.08	0.44	2.34
O=C(/C=C/c1cc(C(F)(F)F)ccc1F)NCCCCCN1CCC(c2c[nH]c3ccccc23)CC1	0.77	1.47	0.28
Cc1nc(-c2cccc(Nc3nccc(NCC(O)c4cccc(C(F)(F)F)c4)n3)c2)cs1 (stereo not given)	1.56	0.83	-0.26
Cc1ccc(NC(=O)c2ccc(-c3cc4cc(Cl)c(Cl)cc4[nH]3)cc2)cc1OCCN1CCCC1	-0.06	-0.67	0.15
O=C(NCCc1ccccc1)N(Cc1ccccc1-c1cccc(CNCc2ccc3c(c2)OCO3)c1)C1CCN(Cc2ccccc2)CC1	3.72	4.3	3.13
COCCOc1ccc(C(F)(F)F)cc1NC(=O)Cc1c(F)cccc1Cl	11.3	8.21	6.01

SMILES	inhibition [1] [%]	inhibition [2] [%]	inhibition [3] [%]
COc1cc(Nc2nccc(N3CCC(NC(=O)c4cccc(NC(C)=O)c4)C3)n2)cc(OC)c1OC (stereo not given)	0.31	0.55	-0.85
O=C(NCc1ccc(C(=O)NC2CCCCCC2)cc1)c1ccc(O)c(-c2ccc(Cl)c(Cl)c2)c1	1.17	1.13	0.44
CC12CC3CC(C)(C1)CC(Nc1nc(N4CCOCC4)nc4ccccc14)(C3)C2	2.67	2.82	-0.7
CCCc1cc(Cc2cnc(N)nc2N)ccc1OCCCCCC(=O)O	1.42	2.24	1.32
Cc1nc(Nc2ccc(F)cc2)nc(N2CCc3ccccc3[C@@H]2C)c1C	3.94	5.21	1.46
Cc1ccc(NC(=O)Nc2ccc(Cl)cc2)cc1-c1ccc(C(=O)Nc2ccncc2)cc1	2.15	1.58	0.65
COc1ccc(CCNc2nc(NCc3ccccc3)c3cc(OC)c(OC)cc3n2)cc1OC	5.66	8.24	0.26
Cc1cccc2nc(-c3ccc(-c4ccc(CNCc5ccc(S(C)(=O)=O)cc5)cc4)cc3)[nH]c12	12	10.9	7.88
Cc1cc2cc(/C=C/C(=O)NC3CCC(CCN4CCc5ccc(C#N)cc5CC4)CC3)ccc2[nH]1 (stereo not given)	9.08	7.95	8.66
CC(C)CNCc1ccc(-c2cccc(-c3nc4ccccc4[nH]3)c2)cc1	1.31	9.2	0.1
CNCCNCc1cccc(-c2ccc(-c3nc4cc(C(F)(F)F)ccc4[nH]3)s2)c1	2.35	3.82	1.39
O=c1cc(NCCCNCc2ccc(Cl)c(Cl)c2)[nH]c2ccc(C(F)(F)F)cc12	2.13	1.67	2.08
CCC1CN2CCc3c([nH]c4ccccc34)C2CC1CC1=NCCc2c1[nH]c1ccccc21 (stereo not given)	1.78	3.33	2.74
COc1cc(Nc2ccc3cc(S(=O)(=O)N4CCCCC4C)ccc3n2)cc(OC)c1OC (stereo not given)	6.4	34.2	0.58
CCNc1cc(C(=O)N[C@@H](Cc2ccccc2)[C@H](O)CNC23CC4CC(CC(C4)C2)C3)cc(N2CCCCS2(=O)=O)c1	3.41	3.36	-0.1
Cc1sc(NC(=O)c2ccc([N+](=O)[O-])cc2Cl)c(C(N)=O)c1C	2.24	2.08	2.74
Cc1ccc(F)cc1S(=O)(=O)Nc1ccc(CCN2CCC(N3CCCCC3)CC2)cc1	0.5	-0.31	1.36
COc1ccc(NC(=O)c2cn(-c3ccc(C(C)(C)C)cc3)nc2C)cc1N1CCN(C)CC1	1.31	0.2	1.64
N#CC(NC(=O)C=Cc1ccccc1)c1ccccc1 (stereo not given)	-1	-2.81	-0.2
COc1ccc(C=NN=c2cc(C)[nH]c3ccc(C)cc23)c2ccccc12	0.11	1.75	-1.89
COc1ccc(NC(=O)Nc2cccc(-c3ccc(-c4nc5cc(C(F)(F)F)ccc5[nH]4)cc3)c2)cc1	0.43	-0.19	-2.91
CN(C)Cc1c(O)ccc2[nH]c(-c3ccc(F)cc3F)nc12	1.13	1.4	-1.59
COc1ccc(CNC(=N)Nc2nc(-c3ccc(OCCCn4ccnc4)cc3)cs2)cc1	10.6	7.44	2.73
Cc1ccc(-n2c(Sc3ncnc4sccc34)nnc2N2CCCC2)cc1	2.72	2.48	1.41

SMILES	inhibition [1] [%]	inhibition [2] [%]	inhibition [3] [%]
COc1ccc(NC(=O)Nc2ccc(C)c(-c3ccc(C(=O)Nc4ccncc4)cc3)c2)cc1	1.53	1.45	0.71
COc1cc(Nc2ncnc3cc(OC)c(OC)cc23)cc([N+](=O)[O-])c1	-1.65	0.11	-0.41
O=C(/C=C/c1ccc(Cl)c(Cl)c1)NCCCCCN1CCC(NC(=O)Nc2cc(Cl)ccc2Cl)CC1	9.69	8.99	9.67
CCNc1cc(C(=O)N[C@@H](Cc2cccc(Cl)c2)[C@H](O)CNC(C)CCCC(C)C)cc(N2CCCCS2(=O)=O)c1 (stereo not given in full)	-0.84	-1.5	-4.25
Fc1cccc(Cl)c1-c1nc(NCCC(c2ccccc2)c2ccccc2)no1	-0.45	0.05	1.11
O=C(Cc1c[nH]cn1)Nc1cccc(-c2cccc(-c3nc4cc(C(F)(F)F)ccc4[nH]3)c2)c1	9.44	12.1	10.4
Cc1csc(-c2nc(NCc3cccnc3)ncc2-c2ccsc2)n1	2.02	2.53	3.04
O=C(Nc1ccc(-c2ccccc2)cc1)Nc1cccc(Cn2nc(Cl)c(N3CCNCC3)cc2=O)c1	0.77	2.24	4.62
CCN1CCC(N(Cc2ccc(-c3ccc(C(F)(F)F)cc3)cc2)C(=O)Cn2c(CCc3cccc(F)c3F)cc(=O)c3cn(C)nc32)CC1	-2.3	1.08	0.21
O=C(Nc1cccc(CN2CCN(C(=O)c3cccc(Cl)c3)CC2)c1)c1cccs1	5.62	4.14	2.57
COc1ccc(NS(=O)(=O)c2ccc(C(=O)Nc3ccc(C(F)(F)F)cc3)cc2)cc1N1CCN(CC2CC2)CC1	0.55	0.6	-7.4
O=C(NCCc1ccccc1)N(Cc1ccccc1-c1ccc(CNCCc2ccccc2)cc1)C1CCN(Cc2ccccc2)CC1	7.2	8.75	3.55
CC(Oc1ccc(Cl)cc1)C(=O)NCCC1CCN(CCCCCNC(=O)/C=C/c2ccc(Cl)c(Cl)c2)CC1 (stereo not given)	2.73	1.37	0.04
O=C(NCCN1CCCC1)N1CCCN(c2ncnc3cc(-c4ccc(F)cc4)sc23)CC1	-1.05	-2.33	4.44
CC1CCCN(S(=O)(=O)c2cc(Br)cc3c2N(C(=O)C2CC2)CC3)C1 (stereo not given)	2.64	2.33	1.02
CC(C)(CNCc1ccc(OC(F)(F)F)cc1)c1nc(-c2ccc(Cl)c(O)c2)c(-c2ccncc2)[nH]1	-0.48	0.11	6.94
O=C(CCCCCCc1ccccc1)Nc1ccc2nc3c(c(NCc4ccccc4)c2c1)CCCC3	-0.24	1.39	-2.98
Fc1ccc2[nH]c(-c3ccc(-c4ccc(CN5CCC(CCN6CCCCC6)CC5)cc4)cc3)nc2c1	7.35	9.43	3.31
COc1ccccc1CCN1CCC(CN(C)Cc2ccc(O)c(Cl)c2)CC1	2.46	5.47	4.27
COc1ccc(-c2csc3nc(C)nc(Cl)c23)cc1OC	-0.82	0.48	0.63
COc1ccc2ncc(F)c(NC(=O)C3CCC(NCc4cc5cc(F)cc(F)c5[nH]4)CC3)c2n1 (stereo not given)	68.5	78.5	82.5
CN(C)CCCOc1cccc(NC(=O)Nc2ccc(-c3ccccc3)cc2)c1	-1.01	-1.23	-3.41
